# Active and inactive are the calls of the source. The calls were made as follows: active = hit-call score of the fitted dose curve at least 0.9, where 1 is the maximum; inactive = score below 0.9.
# What was measured:
# [1] = ATG_GLI_CIS: Attagene CIS-FACTORIAL HepG2 Assay for human Zinc Finger Protein GLI1 (AID 2282945); conditions: HepG2, Attagene cis-factorial reporter mRNA, GLI element; actives raise or lower the signal
# How it was run: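 Bidirectional curve fits relative to DMSO, using reporter mRNA levels from RT-PCR plus capillary electrophoresis. Cells were HepG2 transiently carrying cis-regulated reporter constructs, harvested 24 h after dosing.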
# [2] = molecular target: Bile acid receptor (Homo sapiens) (UniProt Q96RI1); experiment: ATG_IR1_CIS: Attagene CIS-FACTORIAL HepG2 Assay for human Nuclear Receptor Subfamily 1 Group H Member 4 (NR1H4), IR1 submotif (AID 2282946); conditions: IR1 reporter transcription, actives raise or lower the signal
# Sequence of Bile acid receptor (Homo sapiens) (Q96RI1 whole entry, looked up): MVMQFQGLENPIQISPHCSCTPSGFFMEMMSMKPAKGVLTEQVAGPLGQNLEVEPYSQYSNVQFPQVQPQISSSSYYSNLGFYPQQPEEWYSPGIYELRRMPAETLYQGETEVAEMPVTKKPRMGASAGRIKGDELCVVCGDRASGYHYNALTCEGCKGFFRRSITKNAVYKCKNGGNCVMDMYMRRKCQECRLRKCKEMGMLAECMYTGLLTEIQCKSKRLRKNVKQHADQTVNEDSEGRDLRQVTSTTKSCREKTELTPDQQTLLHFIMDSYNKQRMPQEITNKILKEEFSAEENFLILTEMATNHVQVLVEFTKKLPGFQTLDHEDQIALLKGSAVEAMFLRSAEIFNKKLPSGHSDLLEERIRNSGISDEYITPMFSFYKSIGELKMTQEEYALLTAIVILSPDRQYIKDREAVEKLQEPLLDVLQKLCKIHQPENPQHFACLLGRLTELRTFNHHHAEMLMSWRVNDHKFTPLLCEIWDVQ
# How it was run: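 HepG2 cells transiently transfected with multiplexed cis-element reporter units read endogenous transcription factor activity. After 24 h compound exposure, reporter mRNA was quantified by RT-PCR, fluorescent labelling, HpaI digestion and capillary electrophoresis; bidirectional fitting versus DMSO baseline.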
# [3] = ATG_GRE_CIS: Attagene CIS-FACTORIAL HepG2 Assay for human Glucocorticoid Response Elements (GRE) (AID 2282947); conditions: HepG2 GRE cis-reporter, Attagene multiplex mRNA; actives raise or lower the signal
# How it was run: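 Multiplexed cis-reporter mRNA induction, HepG2, 24 h post-dose. RT-PCR, FAM-labelled, HpaI-digested amplicons by CE. Bidirectional fit vs DMSO.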
# [4] = ATG_M_32_CIS: Attagene CIS-FACTORIAL HepG2 Assay for M32 Transcription Factor (Internal Marker) (AID 2282949); conditions: HepG2 Attagene cis-factorial M32 reporter, mRNA; actives raise or lower the signal;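 also: background control marker of the multiplexed CIS panel rather than a real target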
# How it was run: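 Transient MRTU transfection of HepG2; 24 h compound treatment; TriZol RNA, oligo(dT) RT, reporter PCR, 6-FAM primer extension, HpaI cut, CE. Gain/loss of signal vs DMSO.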
# [5] = ATG_M_06_CIS: Attagene CIS-FACTORIAL HepG2 Assay for M06 Transcription Factor (Internal Marker) (AID 2282950); conditions: HepG2 Attagene CIS-FACTORIAL M06 internal marker reporter; actives raise or lower the signal
# How it was run: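 Internal background marker within multiplexed cis-reporter HepG2 system. Cells transiently transfected, dosed 24 h; reporter mRNA measured by RT-PCR, HpaI digestion and capillary electrophoresis. Bidirectional fit relative to DMSO.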
# [6] = molecular target: Hypoxia-inducible factor 1-alpha (Homo sapiens) (UniProt Q16665); experiment: ATG_HIF1a_CIS: Attagene CIS-FACTORIAL HepG2 Assay for human Hypoxia Inducible Factor 1 (HIF1A) (AID 2282951); conditions: HepG2 Attagene cis-factorial HIF1a reporter transcription; actives raise or lower the signal
# Sequence of Hypoxia-inducible factor 1-alpha (Homo sapiens) (Q16665 whole entry, looked up): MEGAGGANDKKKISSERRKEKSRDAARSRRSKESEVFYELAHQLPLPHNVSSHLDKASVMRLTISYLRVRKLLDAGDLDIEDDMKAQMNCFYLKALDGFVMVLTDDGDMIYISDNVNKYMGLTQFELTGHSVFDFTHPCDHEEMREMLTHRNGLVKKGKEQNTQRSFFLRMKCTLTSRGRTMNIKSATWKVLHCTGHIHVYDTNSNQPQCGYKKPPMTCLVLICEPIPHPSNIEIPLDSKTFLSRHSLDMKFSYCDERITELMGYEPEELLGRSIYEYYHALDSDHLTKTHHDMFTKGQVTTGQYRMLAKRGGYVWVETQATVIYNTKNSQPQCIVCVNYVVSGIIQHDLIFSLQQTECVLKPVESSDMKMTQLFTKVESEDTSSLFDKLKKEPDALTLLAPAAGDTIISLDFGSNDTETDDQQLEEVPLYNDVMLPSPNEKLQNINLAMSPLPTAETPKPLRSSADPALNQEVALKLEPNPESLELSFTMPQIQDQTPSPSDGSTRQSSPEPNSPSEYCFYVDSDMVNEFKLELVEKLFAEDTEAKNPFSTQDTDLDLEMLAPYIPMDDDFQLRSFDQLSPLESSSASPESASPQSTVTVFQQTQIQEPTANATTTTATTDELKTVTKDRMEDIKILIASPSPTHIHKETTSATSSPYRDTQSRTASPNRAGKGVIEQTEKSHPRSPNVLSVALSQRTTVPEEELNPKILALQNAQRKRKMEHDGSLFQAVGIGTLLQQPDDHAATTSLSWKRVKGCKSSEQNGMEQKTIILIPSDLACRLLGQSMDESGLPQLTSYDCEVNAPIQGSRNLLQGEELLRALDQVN
# How it was run: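 Activity is fitted in both directions relative to DMSO. Reporter transcripts are read by RT-PCR, fluorescent primer extension and capillary electrophoresis after 24 h chemical treatment. The cells are HepG2 carrying transiently transfected cis-element-driven reporter units responding to endogenous factors.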
# [7] = molecular target: Hepatocyte nuclear factor 6 (Homo sapiens) (UniProt Q9UBC0); experiment: ATG_HNF6_CIS: Attagene CIS-FACTORIAL HepG2 Assay for human Hepatocyte Nuclear Factor 6 (HNF6) (AID 2282952); conditions: HepG2 Attagene cis-factorial HNF6 reporter transcription; actives raise or lower the signal
# Sequence of Hepatocyte nuclear factor 6 (Homo sapiens) (Q9UBC0 whole entry, looked up, the tested form may be a part): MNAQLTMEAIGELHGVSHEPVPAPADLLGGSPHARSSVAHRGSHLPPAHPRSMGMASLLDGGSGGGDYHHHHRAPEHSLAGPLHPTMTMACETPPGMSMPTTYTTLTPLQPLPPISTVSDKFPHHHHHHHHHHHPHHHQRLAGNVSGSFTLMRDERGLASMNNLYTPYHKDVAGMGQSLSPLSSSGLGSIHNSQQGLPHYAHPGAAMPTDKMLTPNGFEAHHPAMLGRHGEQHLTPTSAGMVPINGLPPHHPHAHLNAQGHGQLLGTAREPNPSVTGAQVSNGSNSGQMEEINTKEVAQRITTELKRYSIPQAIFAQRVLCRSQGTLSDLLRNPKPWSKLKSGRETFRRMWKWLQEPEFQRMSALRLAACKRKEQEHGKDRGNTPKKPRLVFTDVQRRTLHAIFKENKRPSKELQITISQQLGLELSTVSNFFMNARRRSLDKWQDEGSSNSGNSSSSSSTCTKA
# How it was run: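 Twenty-four-hour chemical treatment of reporter-transfected HepG2 cells precedes RNA isolation, DNase-treated reverse transcription and PCR of reporter sequences. Labelled fragments are sized by capillary electrophoresis and fitted bidirectionally versus DMSO.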
# [8] = molecular target: Heat shock factor protein 1 (Homo sapiens) (UniProt Q00613); experiment: ATG_HSE_CIS: Attagene CIS-FACTORIAL HepG2 Assay for human Heat Shock Transcription Factor 1 (HSE) (AID 2282953); conditions: HepG2 HSE cis-reporter, Attagene RNA transcription; actives raise or lower the signal
# Sequence of Heat shock factor protein 1 (Homo sapiens) (Q00613 whole entry, looked up): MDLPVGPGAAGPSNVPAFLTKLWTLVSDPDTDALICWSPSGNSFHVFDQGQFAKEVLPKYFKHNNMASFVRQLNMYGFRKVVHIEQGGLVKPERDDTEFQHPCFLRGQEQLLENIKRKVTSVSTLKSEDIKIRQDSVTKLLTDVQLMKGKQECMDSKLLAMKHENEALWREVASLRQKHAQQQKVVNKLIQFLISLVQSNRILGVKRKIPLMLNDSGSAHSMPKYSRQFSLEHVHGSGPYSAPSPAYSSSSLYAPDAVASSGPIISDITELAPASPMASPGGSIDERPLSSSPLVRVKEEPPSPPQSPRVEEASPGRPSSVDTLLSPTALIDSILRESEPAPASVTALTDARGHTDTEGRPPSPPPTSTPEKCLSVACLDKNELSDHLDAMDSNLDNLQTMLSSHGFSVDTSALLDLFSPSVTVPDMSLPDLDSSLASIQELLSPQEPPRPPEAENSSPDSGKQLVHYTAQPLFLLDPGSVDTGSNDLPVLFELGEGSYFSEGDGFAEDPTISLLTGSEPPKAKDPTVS
# How it was run: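 HepG2 cells transfected with cis-promoter reporter units sensing endogenous transcription factor activity; reporter mRNA quantified 24 h post-dose by RT-PCR and capillary electrophoresis of 6-FAM-labelled products. Bidirectional fitting against DMSO.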
# [9] = ATG_MRE_CIS: Attagene CIS-FACTORIAL HepG2 Assay for human Metal Responsive Element (MRE) (AID 2282954); conditions: HepG2 MRE cis-reporter transcription, Attagene multiplex; actives raise or lower the signal
# How it was run: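 Multiplexed cis-reporter assay in human HepG2 liver cells, 24 h incubation with test chemical. Reporter transcripts measured by RT-PCR and capillary electrophoresis; values from bidirectional curve fitting versus DMSO.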
# [10] = ATG_PBREM_CIS: Attagene CIS-FACTORIAL HepG2 Assay for human Phenobarbital-responsive Enhancer Module (PBREM) (AID 2282955); conditions: HepG2 PBREM cis-reporter, Attagene multiplexed transcription; actives raise or lower the signal
# How it was run: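 Endogenous transcription factor activity was read from reporter transcripts in transiently transfected human HepG2 liver cells after 24 h dosing. RT-PCR products were fluorescently labelled, HpaI-cut and sized by capillary electrophoresis; activity fitted bidirectionally against DMSO baseline.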
# [11] = ATG_PXRE_CIS: Attagene CIS-FACTORIAL HepG2 Assay for human Pregnane X Receptor Element (PXRE) (AID 2282957); conditions: HepG2 Attagene CIS-FACTORIAL PXRE reporter, mRNA; actives raise or lower the signal
# How it was run: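 Bidirectional activity, baselined to DMSO, derived from reporter mRNA fluorescence (RT-PCR plus capillary electrophoresis) in HepG2 cells bearing cis-promoter reporter units, 24 h exposure.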
# [12] = ATG_PPRE_CIS: Attagene CIS-FACTORIAL HepG2 Assay for human Peroxisome Proliferator-activated Response Element (PPRE) (AID 2282958); conditions: HepG2 PPRE cis-element reporter, Attagene transcription factor profiling; actives raise or lower the signal
# How it was run: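 Endogenous PPRE-driven transcription is measured in HepG2 cells carrying transfected multi-reporter constructs. Reporter transcripts are quantified by RT-PCR, HpaI digestion and capillary electrophoresis 24 h after dosing. DMSO baseline, bidirectional fit.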
# [13] = ATG_RORE_CIS: Attagene CIS-FACTORIAL HepG2 Assay for human RAR-related Orphan Receptor Element (RORE) (AID 2282959); conditions: HepG2 Attagene cis-factorial RORE reporter, mRNA; actives raise or lower the signal
# How it was run: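 RORE reporter transcripts reflecting endogenous factor activity were read after 24 h compound exposure of transfected HepG2 cells, using reverse transcription, PCR, fluorescent labelling and capillary electrophoresis sizing. Gain or loss fitted against DMSO.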
# [14] = ATG_Sox_CIS: Attagene CIS-FACTORIAL HepG2 Assay for human SRY-box transcription factor (SOX) (AID 2282960); conditions: HepG2 Attagene cis-factorial SOX reporter, mRNA; actives raise or lower the signal
# How it was run: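 Reporter transcripts, measured by RT-PCR and capillary electrophoresis of labelled fragments, report endogenous SOX transcription factor activity. Transiently transfected human HepG2 cells receive chemical for 24 h; changes in either direction are fitted relative to DMSO.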
# [15] = molecular target: Transcription factor Sp1 (Homo sapiens) (UniProt P08047); experiment: ATG_Sp1_CIS: Attagene CIS-FACTORIAL HepG2 Assay for human Specificity Protein 1 (Sp1) (AID 2282961); conditions: HepG2 Sp1 cis-reporter transcription, actives raise or lower the signal
# Sequence of Transcription factor Sp1 (Homo sapiens) (P08047 whole entry, looked up): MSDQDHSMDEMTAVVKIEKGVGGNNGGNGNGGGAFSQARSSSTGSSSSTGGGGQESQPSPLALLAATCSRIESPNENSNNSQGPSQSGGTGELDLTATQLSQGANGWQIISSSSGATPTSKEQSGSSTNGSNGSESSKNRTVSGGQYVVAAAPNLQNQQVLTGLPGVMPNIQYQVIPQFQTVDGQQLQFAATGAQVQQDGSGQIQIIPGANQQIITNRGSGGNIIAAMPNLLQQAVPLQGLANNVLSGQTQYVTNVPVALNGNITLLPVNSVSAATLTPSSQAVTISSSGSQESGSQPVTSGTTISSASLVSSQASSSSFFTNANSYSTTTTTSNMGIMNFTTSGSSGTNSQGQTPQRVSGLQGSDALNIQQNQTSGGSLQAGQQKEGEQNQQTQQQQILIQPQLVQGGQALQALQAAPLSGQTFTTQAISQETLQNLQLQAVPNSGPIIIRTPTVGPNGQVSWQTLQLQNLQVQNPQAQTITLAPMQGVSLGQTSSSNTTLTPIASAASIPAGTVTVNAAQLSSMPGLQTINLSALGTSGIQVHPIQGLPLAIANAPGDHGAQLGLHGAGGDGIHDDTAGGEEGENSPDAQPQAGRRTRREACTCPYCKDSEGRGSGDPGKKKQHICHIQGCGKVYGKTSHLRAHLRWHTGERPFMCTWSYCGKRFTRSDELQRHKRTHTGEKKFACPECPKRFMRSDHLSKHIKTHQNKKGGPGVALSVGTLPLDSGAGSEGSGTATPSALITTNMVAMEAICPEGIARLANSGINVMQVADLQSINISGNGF
# How it was run: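 Read-out is reporter transcript level, measured by RT-PCR and fluorescent capillary electrophoresis after 24 h chemical treatment. System: transiently transfected HepG2 cells reporting endogenous transcription factor activity; gain or loss fitted against DMSO baseline.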
# [16] = ATG_SREBP_CIS: Attagene CIS-FACTORIAL HepG2 Assay for human Sterol Regulatory Element Binding (SREBP) (AID 2282962); conditions: HepG2 Attagene cis-factorial SREBP reporter, mRNA; actives raise or lower the signal
# How it was run: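 In this cis-format assay, HepG2 liver cells express reporters controlled by promoter elements responsive to native transcription factors. Exposure lasts 24 h; reporter mRNA fluorescence from capillary electrophoresis gives the signal, fitted bidirectionally against DMSO.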
# [17] = molecular target: Signal transducer and activator of transcription 3 (Homo sapiens) (UniProt P40763); experiment: ATG_STAT3_CIS: Attagene CIS-FACTORIAL HepG2 Assay for human Signal Transducer and Activator of Transcription 3 (STAT3) (AID 2282963); conditions: HepG2, Attagene cis-factorial STAT3 reporter transcription; actives raise or lower the signal
# Sequence of Signal transducer and activator of transcription 3 (Homo sapiens) (P40763 whole entry, looked up): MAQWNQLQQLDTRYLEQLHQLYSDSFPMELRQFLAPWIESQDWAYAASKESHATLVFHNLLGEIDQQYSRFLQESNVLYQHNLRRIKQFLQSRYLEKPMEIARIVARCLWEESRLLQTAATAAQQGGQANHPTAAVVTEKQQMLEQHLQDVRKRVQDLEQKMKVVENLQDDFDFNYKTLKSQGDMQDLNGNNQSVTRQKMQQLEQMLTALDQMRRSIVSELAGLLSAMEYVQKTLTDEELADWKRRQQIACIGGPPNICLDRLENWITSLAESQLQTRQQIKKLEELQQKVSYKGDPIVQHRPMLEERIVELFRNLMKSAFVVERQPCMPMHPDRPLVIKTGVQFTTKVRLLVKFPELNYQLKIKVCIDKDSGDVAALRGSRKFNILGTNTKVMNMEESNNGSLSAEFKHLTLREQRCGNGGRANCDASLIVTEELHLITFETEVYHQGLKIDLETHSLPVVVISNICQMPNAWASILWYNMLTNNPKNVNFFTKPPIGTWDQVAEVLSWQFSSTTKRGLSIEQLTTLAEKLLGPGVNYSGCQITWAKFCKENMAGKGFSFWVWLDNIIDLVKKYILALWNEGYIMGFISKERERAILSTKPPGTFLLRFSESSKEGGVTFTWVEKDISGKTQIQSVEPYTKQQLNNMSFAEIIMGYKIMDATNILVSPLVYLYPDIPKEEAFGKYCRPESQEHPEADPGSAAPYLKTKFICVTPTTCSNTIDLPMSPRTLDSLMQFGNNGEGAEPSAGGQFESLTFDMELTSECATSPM
# How it was run: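 Cis-factorial format: endogenous transcription factors in HepG2 drive transfected reporter units. After 24 h treatment, reporter RNA was reverse-transcribed, amplified, FAM-labelled and HpaI-digested before CE analysis; activity scored in both directions against DMSO.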
# [18] = ATG_TA_CIS: Attagene CIS-FACTORIAL HepG2 Assay for human TA Basal Promoter (AID 2282964); conditions: HepG2 Attagene CIS-factorial TA basal promoter reporter; actives raise or lower the signal
# How it was run: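 HepG2 cells transiently transfected with multiple reporter units under cis promoter elements, reporting endogenous transcription factor activity; this endpoint tracks the TA basal promoter as background control. Reporter mRNA after 24 h dosing measured by RT-PCR/capillary electrophoresis; bidirectional fits versus DMSO.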
# [19] = molecular target: Paired box protein Pax-6 (Homo sapiens) (UniProt P26367); experiment: ATG_Pax6_CIS: Attagene CIS-FACTORIAL HepG2 Assay for human Paired Box 6 (PAX6) (AID 2282956); conditions: HepG2 CIS-FACTORIAL PAX6 reporter transcription, RNA readout; actives raise or lower the signal
# Sequence of Paired box protein Pax-6 (Homo sapiens) (P26367 whole entry, looked up): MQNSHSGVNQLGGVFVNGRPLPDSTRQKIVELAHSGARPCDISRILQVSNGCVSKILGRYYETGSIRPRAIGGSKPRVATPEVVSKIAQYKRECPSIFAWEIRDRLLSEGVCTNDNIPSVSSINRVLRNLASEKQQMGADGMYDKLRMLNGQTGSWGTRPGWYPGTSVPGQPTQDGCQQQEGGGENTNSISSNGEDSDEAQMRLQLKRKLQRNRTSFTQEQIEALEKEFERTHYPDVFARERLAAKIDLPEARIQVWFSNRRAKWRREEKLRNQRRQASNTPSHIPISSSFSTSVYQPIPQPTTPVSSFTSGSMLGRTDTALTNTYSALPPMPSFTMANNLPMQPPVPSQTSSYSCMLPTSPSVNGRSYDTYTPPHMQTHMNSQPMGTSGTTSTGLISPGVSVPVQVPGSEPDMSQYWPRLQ
# How it was run: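 DMSO-referenced bidirectional fits of reporter mRNA fluorescence; HepG2 with transient cis-promoter MRTUs, 24 h post-dose, RT-PCR plus capillary electrophoresis detection.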
# [20] = ATG_ISRE_CIS: Attagene CIS-FACTORIAL HepG2 Assay for human Interferon Regulatory Factor 1 (IRF1) binding to an Interferon-Stimulated Response Element (ISRE) (AID 2282948); conditions: HepG2 ISRE cis-reporter (Attagene), mRNA transcription readout; actives raise or lower the signal
# How it was run: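 Uses HepG2 liver cells transfected with cis-regulated reporters and measures mRNA 24 h post-dosing through RT-PCR, primer-extension labelling and capillary electrophoresis, with DMSO as negative control.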
compound,measurement,setting,value
O=S(=O)(O)CCC(F)(F)C(F)(F)C(F)(F)C(F)(F)F,outcome,[1],inactive
same,outcome,[2],inactive
same,outcome,[3],inactive
same,outcome,[4],inactive
same,outcome,[5],inactive
same,outcome,[6],inactive
same,outcome,[7],inactive
same,outcome,[8],inactive
same,outcome,[9],inactive
same,outcome,[10],inactive
same,outcome,[11],inactive
same,outcome,[12],inactive
same,outcome,[13],inactive
same,outcome,[14],inactive
same,outcome,[15],inactive
same,outcome,[16],inactive
same,outcome,[17],inactive
same,outcome,[18],inactive
FC(F)(F)C(F)(F)C(F)(F)C(F)(F)C(F)(F)C(F)(F)CC[Si](Cl)(Cl)Cl,outcome,[1],inactive
same,outcome,[2],inactive
same,outcome,[3],inactive
same,outcome,[4],inactive
same,outcome,[5],inactive
same,outcome,[6],inactive
same,outcome,[7],inactive
same,outcome,[8],inactive
same,outcome,[9],inactive
same,outcome,[10],inactive
same,outcome,[11],inactive
same,outcome,[12],inactive
same,outcome,[13],inactive
same,outcome,[14],inactive
same,outcome,[15],inactive
same,outcome,[16],inactive
same,outcome,[17],inactive
same,outcome,[18],inactive
CC(=O)CCC(C)C,outcome,[1],inactive
same,outcome,[2],inactive
same,outcome,[3],inactive
same,outcome,[4],inactive
same,outcome,[5],inactive
same,outcome,[6],inactive
same,outcome,[7],inactive
same,outcome,[8],inactive
same,outcome,[9],inactive
same,outcome,[10],inactive
same,outcome,[19],inactive
same,AC50,[11],52.9 µM (active)
same,outcome,[12],inactive
same,outcome,[13],inactive
same,outcome,[14],inactive
same,outcome,[15],inactive
same,outcome,[16],inactive
same,outcome,[17],inactive
same,outcome,[18],inactive
CCCCOC(=O)[C@H](C)O,outcome,[1],inactive
same,outcome,[2],inactive
same,outcome,[3],inactive
same,outcome,[20],inactive
same,outcome,[4],inactive
same,outcome,[5],inactive
same,outcome,[7],inactive
same,outcome,[8],inactive
same,outcome,[10],inactive
same,outcome,[11],inactive
same,outcome,[12],inactive
same,outcome,[13],inactive
same,outcome,[14],inactive
same,outcome,[15],inactive
same,outcome,[16],inactive
same,outcome,[17],inactive
CCN(CCO)S(=O)(=O)C(F)(F)C(F)(F)C(F)(F)C(F)(F)C(F)(F)C(F)(F)C(F)(F)C(F)(F)F,outcome,[1],inactive
same,outcome,[2],inactive
same,outcome,[3],inactive
same,outcome,[4],inactive
same,outcome,[5],inactive
same,outcome,[6],inactive
same,outcome,[7],inactive
same,outcome,[8],inactive
same,outcome,[9],inactive
same,outcome,[10],inactive
same,outcome,[19],inactive
same,AC50,[11],9.56 µM (active)
same,outcome,[12],inactive
same,outcome,[13],inactive
same,outcome,[14],inactive
same,outcome,[15],inactive
same,outcome,[16],inactive
same,outcome,[17],inactive
same,outcome,[18],inactive
NC(=O)C(F)(F)C(F)(F)C(F)(F)C(F)(F)C(F)(F)C(F)(F)C(F)(F)F,outcome,[1],inactive
same,outcome,[2],inactive
same,outcome,[3],inactive
same,outcome,[4],inactive
same,outcome,[5],inactive
same,outcome,[6],inactive
same,outcome,[7],inactive
same,outcome,[8],inactive
same,outcome,[9],inactive
same,outcome,[10],inactive
same,outcome,[19],inactive
same,outcome,[11],inactive
same,outcome,[12],inactive
same,outcome,[13],inactive
same,outcome,[14],inactive
same,outcome,[15],inactive
same,outcome,[16],inactive
same,outcome,[17],inactive
same,outcome,[18],inactive
FC(F)(F)C(F)(F)C(F)(F)C(F)(F)C(F)(F)C(F)(F)C(F)(F)CCI,outcome,[2],inactive
same,outcome,[3],inactive
same,outcome,[20],inactive
same,outcome,[4],inactive
same,outcome,[5],inactive
same,outcome,[6],inactive
same,outcome,[7],inactive
same,outcome,[8],inactive
same,outcome,[9],inactive
same,outcome,[10],inactive
same,outcome,[19],inactive
same,outcome,[11],inactive
same,outcome,[12],inactive
same,outcome,[13],inactive
same,outcome,[14],inactive
same,outcome,[15],inactive
same,outcome,[16],inactive
same,outcome,[17],inactive
